From PubChem BioAssay AID624300 (Southern Research Specialized Biocontainment Screening …, 2012)
About 360 (15%) of roughly 2,400 compounds were called active.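 The calls were made as follows: active = viability falls under 70% at one or more tested concentrations, taken as toxicity; inactive = viability stays over 70% at every dose.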 The list is a sample of the results. Entries with a potency or affinity are not part of this list.

Experiment: HeLa cell cytotoxicity, dose response, cytotoxicity control for MgcRacGAP inhibitor project (AID 624300);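 also: 100% = median of untreated control wells on the same plate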
Conditions: CellTiter-Glo luminescence, 24 h; series mostly up to 100 µM; viability: at the top concentration

Structure (SMILES)	viability
COc1ccc(/C=N/NC(=O)c2cnccn2)cc1O	98.4% (inactive)
O=C(CNCc1ccco1)Nc1cccc(S(=O)(=O)N2CCCCC2)c1	103% (inactive)
Cc1cn([C@H]2C[C@H](O)[C@@H](CNCC3=Cc4cc(O)ccc4OC3)O2)c(=O)[nH]c1=O	103% (inactive)
CN1CCC(N(C)CC(=O)Nc2ccc3c(c2)OC(F)(F)O3)CC1	101% (inactive)
CCN(c1ccccc1)S(=O)(=O)c1ccc(Cl)c(NC(=O)CN(C)C2CCN(C)CC2)c1	95.9% (inactive)
COc1cc(/C=C/C(=O)OCC(=O)N2CCN(C(=O)c3ccco3)CC2)ccc1O	102% (inactive)
CCn1c(=O)c2c3c(sc2n2c(=S)[nH]nc12)CCC3	84.2% (inactive)
CC1(C)OC(C)(C)/C(=C/Nc2ccc(O)cc2)C1=O	99.8% (inactive)
O=C(Nc1ccc(O)cc1)c1ccccc1OCc1ccccc1	101% (inactive)
COc1cc(C(=O)N/N=C(\C)c2ccc(NC(=O)Cc3ccccc3)cc2)ccc1O	103% (inactive)
c1cc(CN2CCN(C3CCCCCC3)CC2)ccn1	101% (inactive)
O=C1CC(Nc2ccc(N3CCOCC3)cc2)C(=O)N1Cc1ccccc1 (stereo unspecified)	106% (inactive)
CSc1ccccc1NC(=O)CNCCCN1CCOCC1	99.5% (inactive)
COc1cc(CC(=O)OCC(=O)Nc2ccc(N(C)C)cc2)cc(OC)c1OC	103% (inactive)
Cc1cc(-c2n[nH]c(=S)n2/N=C/c2cccs2)n[nH]1	89.2% (inactive)
C=CCNCC(O)COc1ccc(C(C)=O)cc1OC (stereo unspecified)	98.9% (inactive)
CCCCNCC#CCOc1cc(C)ccc1C(C)C	87.9% (inactive)
O=C(CNCc1ccco1)Nc1ccc(N2CCCCCC2)cc1	83.5% (inactive)
CC1CN(CCCCOc2ccc(Cl)c3ccccc23)CC(C)O1 (stereo unspecified)	83.8% (inactive)
Cc1ccccc1OCCN1CCCC1	101% (inactive)
COc1cc(C2NC(=O)C(C#N)=C(S)N2c2ccc(C)cc2)ccc1OC(C)C (stereo unspecified)	99.7% (inactive)

Structure (SMILES)	viability
Nc1ccc2ccc(O)cc2c1	96.5% (inactive)
CCOc1cc(/C=C(\C#N)C(=O)NCc2cccnc2)ccc1O	94.7% (inactive)
CCOc1cc(/C=C(\C#N)C(=O)NCC2CCCO2)ccc1O (stereo unspecified)	96.2% (inactive)
O=C(CCC1CCCC1)N1CCN(C2CCCC2)CC1	90.8% (inactive)
CC(C)(C)c1cc(C(=O)N/N=C/c2ccc(O)cc2)n(-c2ccccc2)n1	105% (inactive)
Cc1cccc2sc(NNC(=O)c3cc(=O)c4ccccc4o3)nc12	80.6% (inactive)
COc1ccc(NC(=S)NCC2CCN(c3ccc(OC)cc3)C2)cc1 (stereo unspecified)	110% (inactive)
C=CCc1cc(Cl)ccc1OCCn1ccnc1	101% (inactive)
CCOc1cc(/C=N/NC(=O)CN2CCCCC2)ccc1O	98.7% (inactive)
O=C1CSC(=Nc2ccc(O)cc2)N1c1ccc(O)cc1	112% (inactive)
COc1ccc(NC2CCCN(C(=O)c3cc(C)nc4cc(F)ccc34)C2)cc1 (stereo unspecified)	102% (inactive)
Cc1c(N=Nc2ccc(N(C)C)cc2)c(=O)n(-c2ccccc2)n1C	103% (inactive)
O=C(N/N=C/c1ccc(O)cc1)c1cc[n+](Cc2ccccc2)cc1	102% (inactive)
O=C(N/N=C/c1ccc(N2CCOCC2)s1)c1ccc(O)cc1	101% (inactive)
CN(C)c1ccc(N=c2sc3ccccc3n2C)cc1	87.8% (inactive)
CCc1nnc(NC(=O)CSCc2cc(=O)n3ccsc3n2)s1	97.5% (inactive)
COc1ccc([C@H]2CN(c3ccc(OC)cc3)C(=O)[C@@H]2CC(=O)Nc2ccccc2)cc1	92.8% (inactive)
COc1cc(/C=N/NC(=O)C2(O)c3ccccc3-c3ccccc32)ccc1O	105% (inactive)
O=C1C=CC(=O)N1c1ccc(Nc2ccccc2)cc1	101% (inactive)
O=C(O)C1CCN(Cc2cnn(-c3ccccc3)c2-n2cccc2)CC1	104% (inactive)
COc1cc(/C=N/NC(=O)c2ccc3c(c2)OCO3)ccc1O	94.8% (inactive)

Structure (SMILES)	viability
COc1ccc(CCNCCN2CCOCC2)cc1	106% (inactive)
Oc1ccc(/C=N/NC(=S)Nc2cccnc2)c(O)c1	98.1% (inactive)
CN=c1scc(C)n1/N=C/c1ccc(O)cc1O	83.2% (inactive)
CN=c1scc(-c2ccco2)n1/N=C/c1ccc(O)c(O)c1	97.5% (inactive)
CN=c1scc(-c2ccc(F)cc2)n1/N=C/c1ccc(O)c(O)c1	90.5% (inactive)
COC(=O)c1[nH]c2ccccc2c1NC(=O)Oc1ccccc1	88.4% (inactive)
Nc1ccc(N2CCOCC2)c(Cl)c1	102% (inactive)
CC(=Nc1ccc(O)cc1)c1sc2ccccc2c1O	112% (inactive)
Oc1ccc(N=Cc2cc(Br)c(N3CCOCC3)o2)cc1	103% (inactive)
COc1ccccc1Nc1n[nH]c(=S)s1	92.9% (inactive)
O=C(Cn1c(C(=O)NCc2ccco2)cc2sccc21)c1ccccc1	93.1% (inactive)
COc1ccc(C=NNC(=O)c2cc(C)oc2C)cc1O	81% (inactive)
Cc1c(C(=O)N/N=C/c2ccc(O)cc2)sc(=S)n1C	106% (inactive)
Cc1nonc1C(=O)N/N=C/c1ccc(O)c(O)c1	91.9% (inactive)
Oc1cc(O)c2c(c1)O[C@H](c1ccc(O)c(O)c1)[C@H](O)C2	102% (inactive)
CCOC(=O)c1c(OCC)[nH]c2c1cc(O)c1ccccc12	98.7% (inactive)
c1coc(CSSCc2ccco2)c1	105% (inactive)
COc1cc(/C=N/n2nnnc2N)ccc1O	93.9% (inactive)
Cc1cc(C)cc(NC(=O)C(NCCN2CCOCC2)c2ccccc2)c1 (stereo unspecified)	94.9% (inactive)
